# Data taken from PubChem BioAssay AID504569 (NMMLSC, 2011).
# Entries with a potency or affinity are not part of this list. The source made the active and inactive calls.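 How the source made its calls: active means activity score above a set limit, rewarding a half-maximal dose under 10 µM and fitted response height over 20%; inactive means the rest.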
# Biological target: ATP-dependent translocase ABCB1 (Homo sapiens) (UniProt P08183)
# Assay: ABCB1 efflux inhibitor potency, dose response, Jurkat-DNR cells, JC-1, flow cytometry, set 2 (AID 504569)
# Conditions: JC-1 efflux; series mostly up to 50 µM; inhibition: at the top concentration
# Sequence of ATP-dependent translocase ABCB1 (Homo sapiens) (P08183 whole entry, looked up): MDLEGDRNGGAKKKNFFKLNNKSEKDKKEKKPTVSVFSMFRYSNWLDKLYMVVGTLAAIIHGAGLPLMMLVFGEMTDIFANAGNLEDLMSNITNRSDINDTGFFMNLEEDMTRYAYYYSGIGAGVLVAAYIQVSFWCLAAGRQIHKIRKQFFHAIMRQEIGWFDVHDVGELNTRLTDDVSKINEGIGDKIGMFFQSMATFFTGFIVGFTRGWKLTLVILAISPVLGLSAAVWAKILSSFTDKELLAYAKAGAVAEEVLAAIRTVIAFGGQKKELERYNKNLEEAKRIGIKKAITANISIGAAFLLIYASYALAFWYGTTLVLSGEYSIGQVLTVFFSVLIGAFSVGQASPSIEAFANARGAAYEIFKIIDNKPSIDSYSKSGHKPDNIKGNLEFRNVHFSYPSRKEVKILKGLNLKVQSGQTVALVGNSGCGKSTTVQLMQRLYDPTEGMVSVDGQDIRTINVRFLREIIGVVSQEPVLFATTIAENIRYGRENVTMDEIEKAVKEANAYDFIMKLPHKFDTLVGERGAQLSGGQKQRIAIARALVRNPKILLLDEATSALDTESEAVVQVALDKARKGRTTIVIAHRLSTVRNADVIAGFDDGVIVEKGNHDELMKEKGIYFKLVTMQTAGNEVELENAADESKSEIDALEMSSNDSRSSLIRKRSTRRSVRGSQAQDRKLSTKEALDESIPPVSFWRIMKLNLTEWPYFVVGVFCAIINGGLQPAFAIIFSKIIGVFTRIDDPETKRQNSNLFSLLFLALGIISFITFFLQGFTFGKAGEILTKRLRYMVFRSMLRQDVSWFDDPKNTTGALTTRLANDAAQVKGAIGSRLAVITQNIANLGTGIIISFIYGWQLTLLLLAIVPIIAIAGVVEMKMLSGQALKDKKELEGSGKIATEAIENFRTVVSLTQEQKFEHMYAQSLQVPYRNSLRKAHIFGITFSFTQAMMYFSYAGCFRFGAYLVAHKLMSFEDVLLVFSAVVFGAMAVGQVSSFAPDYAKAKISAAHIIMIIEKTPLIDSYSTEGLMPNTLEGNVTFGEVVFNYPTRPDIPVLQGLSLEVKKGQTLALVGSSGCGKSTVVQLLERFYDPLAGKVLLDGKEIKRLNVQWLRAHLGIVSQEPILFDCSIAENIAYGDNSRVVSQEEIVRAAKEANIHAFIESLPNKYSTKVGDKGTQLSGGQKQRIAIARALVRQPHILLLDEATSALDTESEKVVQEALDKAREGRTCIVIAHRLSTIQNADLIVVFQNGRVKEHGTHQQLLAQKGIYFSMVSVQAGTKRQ
row,Compound,inhibition
1,CC(=O)N1CCN(c2c(C)c(C)nc3cc(-c4ccc(Cl)cc4)nn23)CC1,27.8% (inactive)
2,Cc1nc2cc(-c3cccs3)nn2c(N2CCN(C(=O)c3ccco3)CC2)c1C,11.9% (inactive)
3,O=S(=O)(c1ccccc1)N1CCN(c2cc(-c3ccccc3)nc3cc(-c4cccc(Cl)c4)nn23)CC1,5.5% (inactive)
